# Only some compounds are listed: those with a hit (about 4.1% of all), similar ones and a draw of the others.
# DAX1 inh-1: DAX1 (NR0B1) inhibitors on StAR promoter, primary screen, cell-based, luminescence, SF-1 (NR5A1), full-length DAX-1 | HEK293T StAR-luciferase reporter, SF-1/DAX-1 repression relief | inhibition, % at 6.8 µM | actives 1.1% (n = 370,000);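 active = inhibition above the mean over all tested compounds plus 3 SD, cut at about 3.6% in these data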;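 note: 0% = DAX-1 cells with DMSO and 100% = cells lacking DAX-1 with DMSO; higher inhibition means more luminescence from relief of DAX-1 repression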
# hgDAF12 agonist: H. glycines DAF-12 receptor agonists, primary screen, cell-based, luminescence, HEK293, GAL4 fusion, UAS-luciferase | activation, % at 6.8 µM | HEK293 GAL4-hgDAF12 UAS-luciferase reporter, agonist luminescence; normalized to butyrate control | AID 687014, 2013 | actives 1.8% (n = 370,000) | Nuclear hormone receptor DAF-12 (Heterodera glycines), GAL4 fusion;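 active = activation above a cutoff set at the mean of all screened compounds plus 3 SD, cut at about 10% in these data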;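 note: 0% = DMSO wells and 100% = sodium butyrate wells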
# ssDAF-12 act: S. stercoralis DAF-12 nuclear receptor activators, primary screen, cell-based, luminescence, HEK293, GRIP1 co-expression, lit1-tk-luc; Nuclear hormone receptor DAF-12 (Strongyloides stercoralis); HEK293 ssDAF-12/GRIP1 lit1-tk-luc reporter; % of 3 µM dafachronic acid response; activation, % at 6.8 µM; actives 1% (n = 370,000);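 active = activation above the mean over all tested compounds plus 3 SD, cut at about 0.9% in these data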;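 note: 0% = DMSO-only wells and 100% = 3 µM delta7-dafachronic acid wells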
# DAX1 inh-2: DAX1 (NR0B1) inhibitors, primary screen, cell-based, HEK293, Gal4-DAX1, luciferase luminescence | Nuclear receptor subfamily 0 group B member 1 (Homo sapiens), P51843 | HEK293 Gal4-DAX1 luciferase reporter | actives 0.99% (n = 340,000) | AID 504766, 2011 | inhibition, % at 6.75 µM;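 active = inhibition above the mean over all tested compounds plus 3 SD, cut at about 4.2% in these data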;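 note: 0% = DAX1-transfected cells with DMSO and 100% = empty-vector control cells with DMSO; inhibition shows as a rise in luminescence from relieved DAX1 repression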
# hcDAF-12 act: H. contortus DAF-12 nuclear receptor activators, primary screen, cell-based, luminescence, HEK293, lit1-tk-luc reporter. actives 1.4% (n = 370,000). HEK293 hcDAF-12 lit1-tk-luc reporter; 0% DMSO, 100% Δ7-dafachronic acid. activation, % at 6.8 µM;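 active = activation above the mean of all tested compounds plus 3 SD, cut at about 5.5% in these data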;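 note: 100% = response to 3 µM Δ7-dafachronic acid high control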
# DAX1 conf: DAX1 (NR0B1) inhibitors relieving SF-1 repression, confirmation, cell-based, luminescence, HEK293T, full-length DAX-1, SF-1 activated StAR promoter; shares compounds with DAX1 inh-1; HEK293T StAR-promoter luciferase reporter, SF-1/DAX-1 repression; inhibition, % at 6.8 µM; actives 87% (n = 2,400); AID 652134, 2013;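 active = inhibition above the average of every tested compound plus 3 SD, cut at about 3.8% in these data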;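 note: 0% = DAX-1 cells with DMSO and 100% = no DAX-1 control cells with DMSO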
# Target sequence (P51843 whole entry, looked up): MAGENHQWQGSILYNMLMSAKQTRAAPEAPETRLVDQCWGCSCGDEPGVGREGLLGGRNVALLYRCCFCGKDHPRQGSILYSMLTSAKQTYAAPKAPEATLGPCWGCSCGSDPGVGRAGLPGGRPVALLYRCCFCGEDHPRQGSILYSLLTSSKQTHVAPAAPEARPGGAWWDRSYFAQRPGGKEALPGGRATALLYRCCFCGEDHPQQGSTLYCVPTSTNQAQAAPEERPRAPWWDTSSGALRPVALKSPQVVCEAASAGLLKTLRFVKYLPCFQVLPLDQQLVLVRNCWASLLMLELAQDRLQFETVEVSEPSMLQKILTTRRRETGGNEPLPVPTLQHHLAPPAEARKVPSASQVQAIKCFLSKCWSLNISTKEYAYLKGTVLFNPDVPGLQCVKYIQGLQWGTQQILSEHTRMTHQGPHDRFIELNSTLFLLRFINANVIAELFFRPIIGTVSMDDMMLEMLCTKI
# SF1 AF2mut Luc: StAR reporter signal changes without DAX1, counter-screen for DAX1 inhibitor project, cell-based, luminescence, AF-2 mutant SF-1, transactivation; shares compounds with DAX1 inh-1; HEK293 StAR-luciferase, SF-1 AF2 mutant; inhibition, % at 6.8 µM; actives 78% (n = 2,400); AID 652136, 2013;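 active = inhibition above the mean of all tested compounds plus 3 SD, cut at about 3% in these data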;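 note: 0% = DAX-1 transfected cells with DMSO and 100% = cells without DAX-1 with DMSO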
# LXR ag: LXR agonists, Gal4 luciferase reporter, confirmation, counter-screen for hcDAF-12 agonist project, cell-based, luminescence, HEK293, H. contortus campaign; shares compounds with hcDAF-12 act; HEK293 Gal4-LXR tk-luc reporter, 24 h; normalized: DMSO 0%, positive control 100%; activation, % at 6.8 µM; 3,400 tested, under 10 active; AID 743027, 2013;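 active = mean percent activation of the reporter above a cutoff set as the average over tested compounds plus their standard deviation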
# hcDAF12 ag: H. contortus DAF-12 receptor agonists, confirmation, cell-based, luminescence, HEK293, lit1-tk-luc, triplicate | shares compounds with hcDAF-12 act | HEK293 hcDAF-12 lit1-tk-luc reporter; % of Δ7-dafachronic acid response | activation, % at 6.8 µM | actives 61% (n = 3,400) | AID 743032, 2013;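 active = mean activation across triplicate tests above the threshold derived from the earlier primary screen, cut at about 5.5% in these data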;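 note: 0% = DMSO only wells and 100% = 3 µM Δ7-dafachronic acid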
# hgDAF12 conf: H. glycines DAF-12 receptor agonists, confirmation, cell-based, luminescence, HEK293, GAL4-LBD fusion. HEK293 GAL4-hgDAF12 luciferase reporter, agonist mode; percent of butyrate response. actives 80% (n = 3,300). AID 743050, 2013. shares compounds with hgDAF12 agonist. activation, % at 6.8 µM;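 active = mean activation over triplicate wells above the hit cutoff derived from the earlier primary screen, cut at about 11% in these data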;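 note: 0% = DMSO low control and 100% = 2 mM sodium butyrate high control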
# LXR ag 2: LXR agonists, Gal4 luciferase reporter, confirmation, counter-screen for hgDAF-12 agonist project, cell-based, luminescence, HEK293, H. glycines campaign | 3,300 tested, under 10 active | 24 h | shares compounds with hgDAF12 agonist | activation, % at 6.8 µM;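 active = mean activation of the triplicate above a set limit carried over from the primary screen, none filed active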
# Numbers without * were called inactive; nt = no result given; ! = a repeat was not active.
SMILES,DAX1 inh-1,hgDAF12 agonist,ssDAF-12 act,DAX1 inh-2,hcDAF-12 act,DAX1 conf,SF1 AF2mut Luc,LXR ag,hcDAF12 ag,hgDAF12 conf,LXR ag 2
O=C(C(=O)N1CCC(CNS(=O)(=O)c2cc(C(F)(F)F)cc(C(F)(F)F)c2)CC1)c1cccs1,0,-1,0,nt,0,nt,nt,nt,nt,nt,nt
Cc1ccc(C(=O)NC2CCC(C)CC2)s1 (stereo not given),14*,19*,1.0*,1,4,15*,6.6*,nt,nt,18*,1
Nc1c(-c2ccc(Cl)cc2)cnn1-c1ccccc1,2,10,1,3,3,nt,nt,nt,nt,nt,nt
CC1CCCN(C(C(=O)Nc2ccc3c(c2)OCCO3)c2ccccc2)C1 (stereo not given),0,-2,-1,0,-1,nt,nt,nt,nt,nt,nt
Cc1ccc(C(=O)Nc2ccc3nc(C)sc3c2)s1,3,10,0,2,3,nt,nt,nt,nt,nt,nt
CCOC(=O)C(=C1Nc2ccccc2N1)n1c(-c2cccnc2)nc2ccccc21,5.1*,15*,0,nt,3,7.7*,4.4*,nt,nt,13*,1
Cc1ccc2nc(-c3ccc(NC(=S)NC4CC(C)(C)NC(C)(C)C4)cc3)sc2c1,7.5*,19*,1,4.4*,5,12*,10*,nt,nt,17*,1
CNC(=S)Nc1ccc(-c2nc3ccc(C)cc3s2)cc1,5.9*,18*,1.8*,1,7.3*,12*,6.2*,2,8.9*,24*,1
Cc1nc(-c2ccccc2)sc1-c1ccnn1C,6.2*,16*,1,4,8.8*,15*,7.9*,1,5.8*,18*,1
O=C(/C=C/c1ccco1)N1CCc2ccccc21,10*,16*,1.5*,0,16*,13*,6.4*,2,11*,21*,1
O=C(NC1CCCC1)C1c2ccccc2OCC(=O)N1Cc1ccccn1 (stereo not given),-1,0,-1,nt,-1,nt,nt,nt,nt,nt,nt
CC(=NNc1cc(C)c2cc(C)ccc2n1)c1ccccn1,-7,-3,-1,nt,-1,nt,nt,nt,nt,nt,nt
CC1CCN(c2ncnc3c2cnn3-c2ccccc2)CC1,7.7*,15*,0,2,4,14*,12*,nt,nt,14*,1
CC(C)Nc1ncnc2c1cnn2-c1ccc(Cl)cc1,4.8*,16*,1,-1,4,11*,3,nt,nt,4,1
CCOC(=O)N1C(=O)C[C@](Sc2ccc(OC)cc2)(C(=O)N2CCOCC2)[C@H]1c1ccc(OC)cc1,-2,4,-1,nt,0,nt,nt,nt,nt,nt,nt
CN(C)CCCN1CC(=O)N2CCc3ccc(Br)cc3C2CC1=O (stereo not given),1,0,-1,nt,1,nt,nt,nt,nt,nt,nt
O=C(Nc1nc2cc3c(cc2s1)OCCO3)C1CCCCC1,15*,13*,1,1,4,12*,4.4*,nt,nt,15*,1
CC(C#N)(Cc1ccccc1)Nc1ccccc1 (stereo not given),5.0*,14*,0,-1,6.5*,0,1,nt,nt,-2,0
Nc1ccn([C@@H]2O[C@H](C(=O)N3CCN(CCO)CC3)[C@@H](O)[C@H]2O)c(=O)n1,-1,-3,-1,nt,1,nt,nt,nt,nt,nt,nt
CCCCN1C(C)=CC(=C2C(=O)c3ccccc3C2=O)C=C1C,6.7*,22*,0,1,7.5*,6.1*,3,2,11*,12*,1
COc1ccc(-c2nn(-c3ccccc3)cc2N)cc1,5.3*,16*,0,2,4,9.2*,5.8*,nt,nt,16*,0
Brc1ccc(-c2cn3nc4c(nc3n2)CCCC4)cc1,4.9*,14*,1,1,12*,6.8*,3.2*,1,8.2*,14*,1
C/C(=N\Nc1nccnc1Cl)c1ccc(Cl)c(Cl)c1,4.5*,17*,1,2,6.3*,3,3,nt,nt,3,0
CCC(=O)Oc1ccc(C(=O)Nc2ccc3c(c2)OCO3)cc1,5.5*,22*,1.7*,nt,3,13*,7.8*,nt,nt,15*,1
COc1ccc(NC(=O)c2ccc3nc(C)sc3c2)cc1,0,4,0,2,1,nt,nt,nt,nt,nt,nt
CC(C)(C)Nc1ncnc2c1cnn2-c1ccccc1,9.0*,16*,1,1,5,15*,4.7*,nt,nt,12*,1

# Assay outcomes deposited in PubChem BioAssay by The Scripps Research Institute Molecular Screening Center.
